Test results published in the OligoGym collection.

Each sequence was assayed against TUBGCP5 (assay: pooled miR-30 sensor sort-seq; sequence = guide strand). Conditions: shRNA.
Further: reference of the scale not given here.

Row | Sequence | sensor-assay potency score (higher = more potent)
1 | TTAATCTCTTCCAACTAGCAGC | -0.324
2 | TGGATCATGAACATCATCCAGT | -0.749
3 | TAACGGTGTCCTGTCTACCTGA | -0.629
4 | TAGATAGACGTGAACTATCTTC | -0.283
5 | TAAACTATGAGGAAACTGGGAG | 0.101
6 | TACAACTCTATACAGTATCTAC | -0.752
7 | TTGATCTTGTTCTTCTAACGGT | 0.145
8 | TTCTGTTTTGATCTTGTTCTTC | 0.0443
9 | TATTGTAGTATCATTATTGATG | -0.448
10 | ATCTCTTCCAACTAGCAGCTTT | -0.582
11 | TTTGTGGCTGTTGACATCCAAG | -1.62
12 | TTTTTCTGCAGTACTAACCAGT | -0.246

Each sequence was assayed against TULP4 in the same assay as above. Conditions: shRNA.

Row | Sequence | sensor-assay potency score (higher = more potent)
13 | TTTCTGACTCTTCACTTTCTTC | -1.27
14 | TTCTTCTGCTCGGCTGTCCAGG | -0.627
15 | TACAGCTGTCGTCTGGTTGGTC | -0.0173
16 | TTGTAGAACTTGACCATGGCAC | 0.0563
17 | TTCAAGCACACATCCACTGGGG | 0.492
18 | TTTGTCTTATTCAACTTCTTTG | -1.04
19 | TTGTCTTATTCAACTTCTTTGA | -0.83
